Drawing on PubChem BioAssay AID1274 (Emory University Molecular Libraries Screening Center, 2008), this text covers inhibition for five molecules.

The campaign covered roughly 220,000 compounds. About 1,100 (0.5%) were called active. This excerpt belongs to a sample that is enriched for actives. Unmarked numbers belong to inactive results.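 How the source made its calls: active means inhibition above about 30% (limit read from the data); inactive means the rest.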

By inhibition is commonly meant the relative decrease from the control value, in per cent.

For this assay, the target named is Neutrophil cytosol factor 1 (Homo sapiens) (UniProt P14598). Description: blockers of p47phox binding to p22phox – biochemical, uHTS, NADPH oxidase regulatory subunit, primary screen (AID 1274).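 Further: 0% = p47phox with labelled peptide and 100% = labelled peptide alone.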 The following applies: p47phox/p22phox peptide binding, fluorescence polarization, 2 h; at 24.7 µM; stronger effect = higher value. (Fluorescence polarisation rises when a labelled molecule tumbles more slowly, as on binding a larger partner.)
Chain of Neutrophil cytosol factor 1 (Homo sapiens) (P14598 whole entry, looked up): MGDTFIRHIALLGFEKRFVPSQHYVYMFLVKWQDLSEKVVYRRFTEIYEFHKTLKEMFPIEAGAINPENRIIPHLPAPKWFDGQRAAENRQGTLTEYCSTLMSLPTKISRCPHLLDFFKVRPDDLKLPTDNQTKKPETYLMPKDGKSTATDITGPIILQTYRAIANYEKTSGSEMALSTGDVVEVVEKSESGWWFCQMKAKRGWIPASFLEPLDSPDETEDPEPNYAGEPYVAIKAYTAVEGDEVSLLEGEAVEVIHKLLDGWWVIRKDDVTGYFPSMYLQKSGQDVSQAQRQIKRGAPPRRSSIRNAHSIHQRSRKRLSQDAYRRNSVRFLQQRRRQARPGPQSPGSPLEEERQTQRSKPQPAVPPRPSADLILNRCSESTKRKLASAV
In the case of `COc1ccccc1CN1CCN(C(=O)Cc2ccccc2)CC1`, the inhibition was 3.15%.

Regarding `O=C(COc1ccc2ccccc2c1)N1CCN(Cc2ccncc2)CC1`, the inhibition was 38.1% (active).

`COC(=O)N(c1ccc(OC)cc1)P1(=S)OCCC(C)O1` (stereo not given): the inhibition was 2.14%. For `O=C(Cc1ccccc1[N+](=O)[O-])N1CCN(Cc2ccc3c(c2)OCO3)CC1` the value was -1.92%; for `COCc1cc(OC(=O)N(C)C)nc(-c2ccc(C)c(Cl)c2)n1`, -3.02%.
